High-throughput results (PubChem)
In the library only some 12% were active in any assay of this set; here they are far more common.
PLK1 PBD block – inhibitors of human PLK1 polo-box domain binding; P53350; Plk1 PBD binding of FITC phosphopeptide, fluorescence polarization; Potency, µM, most hits filed as inhibitors; hit rate 2.8% among 360,000; AID 720504; also: series mostly up to about 57 µM; nearly all actives have a fitted effect of over 65% in size
BAZ2B inh – inhibitors of human BAZ2B bromodomain; hit rate 4.4% among 360,000; AID 504333; Potency, µM (top dose mostly 114 µM), hits mostly inhibitors; AlphaScreen BAZ2B-H3K14Ac peptide displacement; also: nearly all actives have a fitted effect of over 60% in size
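Multi-concentration screen (max 110 uM) measuring displacement of acetylated histone H3 peptide from BAZ2B by AlphaScreen, using 50 nM protein, 50 nM peptide and 10 ug/mL streptavidin donor plus Ni-chelate acceptor beads.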
JMJD2A Tudor inh – blocks the human JMJD2A Tudor domain; AlphaScreen JMJD2A-Tudor / H3K4me3 peptide binding; AID 504339; hit rate 4.4% among 390,000; O75164; Potency, µM (highest dose often 114 µM), usual class: inhibitors; also: nearly all actives have a fitted effect of over 50% in size
HP1b binding inh – HP1-beta chromodomain-methylated histone interaction inhibition | AlphaScreen HP1-beta / biotin-H3K9me3 peptide binding | hit rate 0.56% among 390,000 | Potency, µM (doses to about 114 µM), actives largely listed as inhibitors; also: nearly all actives have a fitted effect of over 70% in size
Target sequence (P83916 whole entry, looked up): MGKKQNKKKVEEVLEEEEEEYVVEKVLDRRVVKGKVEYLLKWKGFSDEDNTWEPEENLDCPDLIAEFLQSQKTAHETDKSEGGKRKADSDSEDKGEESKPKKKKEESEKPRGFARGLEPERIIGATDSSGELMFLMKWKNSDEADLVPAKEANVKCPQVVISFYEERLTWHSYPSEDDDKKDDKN
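HP1-beta protein (50 nM final) preincubated 30 min at room temperature with biotinylated H3(1-18)K9me3 peptide (50 nM) in PBS pH 7.4, 0.01% Tween-20, then compound added for 30 min. AlphaScreen streptavidin donor/nickel chelate acceptor beads (10 ug/mL final), 30 min dark, luminescence read.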
Sfp inh – Sfp phosphopantetheinyl transferase inhibition; Q9F4F7; Biochemical Sfp PPTase activity, qHTS; Potency, µM, usual class: inhibitors; hit rate 3.5% among 310,000;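 also: the enzyme is Sfp with the accession as filed and its product quenches rhodamine fluorescence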
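Fluorescence-quenching assay: 15 nM Sfp-PPTase preincubated 15 min at room temperature with compound, then 5 uM rhodamine-CoA and 12.5 uM BHQ-2-labelled YbbR peptide added. Fluorescence (ex 525/em 598 nm) read at start and after 30 min; difference gives rate.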
G9a inh – inhibitors of human histone lysine methyltransferase G9a | Q96KQ7 | G9a H3K9 monomethylation, AlphaScreen, 2 h | Potency, µM (titrated, usually from 102 µM), actives largely listed as inhibitors | hit rate 8.8% among 350,000 | AID 504332; also: nearly all actives have a fitted effect of over 75% in size
Target sequence (Q96KQ7 913-1193 limits assumed): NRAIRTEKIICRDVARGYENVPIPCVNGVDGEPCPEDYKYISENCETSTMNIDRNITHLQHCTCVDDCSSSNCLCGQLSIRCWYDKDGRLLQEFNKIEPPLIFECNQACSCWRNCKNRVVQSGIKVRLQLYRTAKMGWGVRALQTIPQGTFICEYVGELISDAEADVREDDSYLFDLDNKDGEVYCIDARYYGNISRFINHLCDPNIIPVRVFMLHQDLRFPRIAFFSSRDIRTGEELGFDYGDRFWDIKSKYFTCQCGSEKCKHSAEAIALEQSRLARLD
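Using a bead-based AlphaScreen, monomethylated H3K9 product from 2 h room-temperature reactions (G9a 20 nM, peptide 500 nM, SAM 20 uM) was detected with 0.5 ug/mL rabbit anti-H3K9me1 antibody.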
Hits are given with their value; n = inactive; u = inconclusive; x = not tested or not shown; ! = not confirmed by another sample; [ ] = another dose, or the depositor's remark. Calls follow the shape of the dose curve; as a rule, active = well fitted curve in the direction sought with a large enough effect; inconclusive = small, poorly fitted or top-dose-only effect, or another doubt; inactive = no such curve, though single readings can be large; an effect the other way counts as inactive or inconclusive.

SMILES | PLK1 PBD block | BAZ2B inh | JMJD2A Tudor inh | HP1b binding inh | Sfp inh | G9a inh
NC(CSS(=O)(=O)O)=NCCC12CC3CC(CC(O)(C3)C1)C2 | 11.9µM | n | n | u | 50.1µM | 10µM
COc1ccc(C(=O)C(=O)N2CCN(c3ccc(C)cc3)CC2)cc1OC | n | x | x | x | x | x
CN(C)c1ccc(N=Nc2ccc(C(=O)O)cc2)cc1 | u | 35µM | 25µM | n | 79µM | 10µM
Cc1ccc(N=Nc2ccc(N)cc2C)c(S(N)(=O)=O)c1 | u | 50µM | 8.9µM | u | u | 20µM
CC(=O)CSc1nc2c(c(=O)[nH]c(=O)n2C)n1Cc1cccc(Br)c1 | 19µM | n | n | n | 45µM | 22µM
COc1cc(/C=C(\C#N)c2nc3c(s2)CCCC3)ccc1O | x | 56µM | x | x | n | u
Cc1cccc(Nc2nnc(SCC3CCCCO3)s2)c1 (stereo not given) | n | n | n | n | n | 10µM
COc1cccc(-c2c(-c3cc(OC)cc(OC)c3)n(C)c3ccc(-c4cnc(N5CCOCC5)nc4)cc23)c1 | n | x | n | n | x | x
CSc1nc(C)cc(SCC(=O)N/N=C/c2ccccc2)n1 | n | n | n | n | n | n
O=C(N/N=C/c1ccc(N2CCOCC2)o1)c1ccccc1[N+](=O)[O-] | n | n | u | n | 16µM | u
O=C(NCCCCCCNC(=O)c1ccncc1)c1ccncc1 | n | n | n | n | n | x
Cc1cc(O)cc(O)c1C(=O)Cc1ccccc1 | n | n | n | n | n | n
O=C(O)c1cccc(-c2ccc(/C=N/Nc3ccc([N+](=O)[O-])cc3)o2)c1 | n | 45µM | n | n | n | x
O=C1NC(=S)N/C1=C/c1cccnc1 | 23.8µM | n | n[11.4 µM] | n | n | u
CC(C)CCNC(=O)c1ccc2c(SCC(=O)O)c3c(nc2c1)CCCC3 | n | n | n | n | n | u
O=C1c2ccccc2NC(c2cccc([N+](=O)[O-])c2)N1O (stereo not given) | n | u | n | n | n | n[0.501 µM]
CCCN(C(=O)c1cccc(-n2cccc2)c1)c1c(N)n(Cc2ccccc2)c(=O)[nH]c1=O | u | 50µM | 16µM | 45µM | x | 45µM
Cc1cc(OCCn2ccnc2)cc(C(C)C)c1 | n | 28µM | 0.79µM | 22µM | n | 11µM
S=C(NCCCN(Cc1ccc(Cl)cc1)c1ccc(-c2ccccc2)cn1)NCCCN(Cc1ccc(Cl)cc1)c1ccc(-c2ccccc2)cn1 | x | x | u | n | x | x
Cc1c(Cl)c([N+](=O)[O-])nn1CCCC(=O)Nc1sc2c(c1C#N)CCC2 | 30µM | n | u | u | u | u
CN(C(=O)c1cc(-c2ccccc2O)on1)c1ccccc1 | x | n | n | n | x | n
COc1ccc(C(=O)/C=C/c2cn(CC(O)CN3CCOCC3)c3ccccc23)cc1 (stereo not given) | n | u | n | n | n | 45µM
COC(=O)c1cccc(NC(=O)CCc2c(C)noc2C)c1 | n | n | n | n | x | n
Cc1ccc(NC(=O)CC[C@H]2O[C@@H](n3cnc4c(NC(=O)c5ccccc5)ncnc43)[C@H](O)[C@@H]2O)cc1C | n | x | x | x | x | x
CCNC(=O)Nc1ccc(-n2nc(C)c(C(=O)OCC)c2C)nc1 | 15µM | n | 20µM | n | n | n
SMILES | PLK1 PBD block | BAZ2B inh | JMJD2A Tudor inh | HP1b binding inh | Sfp inh | G9a inh
CNC(=O)/C=C1\NC(C)(C)Cc2ccccc21 | n | n | n | n | 50µM | n[12.7 µM]
c1ccc(-c2nnc(SCc3nc4ccccc4[nH]3)n2Cc2ccco2)cc1 | n | n | 32µM | n | n | x
Cc1sc2nc(CN3CCOCC3)nc(Oc3ccc(NC(=O)c4ccco4)cc3)c2c1C | u | n | n | n | 89.1µM! | 50.1µM!
CCn1cnc2cc(NC(=O)c3cccs3)ccc21 | n | n | n | n | n | n
Cc1cc(C(F)F)n2ncc(C(=O)O)c2n1 | n | n | n | n | n | n[0.0925 µM]
CCOC(=O)N1CCC(N2C(=O)c3ccccc3C2Nc2ccc(S(=O)(=O)N3CCOCC3)cc2)CC1 (stereo not given) | n | n | n | n | n | 45µM
COc1cc(C(=S)N2CCCC2)ccc1OCC(N)=O | n | n | n | n | n | n
O=C(COC(=O)c1ccc(Br)o1)Nc1ncc(Cl)cc1Cl | n | 50µM | u | n | n | u
COc1ccc(NC(=O)c2ccccc2NC(=O)CSc2ccc(Cl)cc2)cc1 | n | n | n | n | n | n
O=C(NCCCCCCNC(=O)c1cncc(O)c1)c1cncc(O)c1 | n | 50µM | 16µM | n | n | 71µM
CCOC(=O)c1cc(-c2ccccc2)n(CCC(=O)NCCc2ccc(C)cc2)c1C | x | n | n | n | x | u
CC(C)(C)c1n[nH]c(=S)n(N)c1=O | n | u | 5.01µM | n | u | n[12.7 µM]
COc1ccc(-n2c(Cc3cccn3C)nnc2SCC(=O)Nc2ccccc2C)cc1 | n | n | n | n | n | u
S=c1[nH]nc(CCc2ccc(Cl)cc2)o1 | n | n | n | n | n | 7.1µM
C=CCn1c(CNC(=O)c2ccco2)nnc1SCC(=O)c1ccccc1 | n | n | n | n | 45µM | u
CCS(=O)(=O)N1CC(=O)N(c2cccc(Cl)c2C)C(C)(C(=O)NC2CCCCC2)C1 (stereo not given) | x | n | n | n | x | n
CC1CCCN(C(=O)C(C)Nc2cc(Cl)ccc2N2CCOCC2)C1 (stereo not given) | u | u | u | n | n | 39.8µM
COc1ccc(CCNC(=O)CN2CCCc3ccccc32)cc1OC | n | n | n | n | n | 56µM
CCc1nn(CC(=O)N2CCC(C)CC2)c(=O)c2cccn12 | n | n | n | n | n | n
CCOC(=O)C1(Cc2ccccc2Cl)CCN(C(=O)c2cnccn2)CC1 | n | n | n | n | n | n
COC(=O)[C@@H]1C[C@H]1[C@@H](NC(=O)c1cc(C)nn1C)c1ccccc1 | x | x | x | x | n | x
COC(=O)c1c(C)oc2ccc(N(C(=O)c3ccncc3)S(=O)(=O)c3ccc(Br)cc3)cc12 | x | n | u | n | x | n
Nc1ccc(-n2nnnc2CN2CCOCC2)cc1 | n | n | n | n | n | n
CCCCn1c(SCc2ccc(C(=O)OC)o2)nc2cc(S(N)(=O)=O)ccc21 | n | n | n | n | 56.2µM | n
COc1ccc(CN(Cc2cccn2C)C(=O)c2cc3cc(OC)ccc3[nH]2)cc1 | n | u | u | n | n | 50µM
CC(C)[C@@H]1Cc2[nH][nH]c(=O)c2[C@H](c2ccc(F)cc2)O1 | 24µM | x | x | x | x | x
C#CCOCCOCCOCCNc1nc(N2CCN(C(=O)[C@H](CCC(=O)O)n3cc(C(N)Cc4ccc(O)cc4)nn3)CC2)nc(N2CCN(C(=O)[C@H](Cc3cc4ccccc4[nH]3)n3cc(C(N)CC(C)C)nn3)CC2)n1 (stereo not given in full) | x | 79µM | x | x | n | n[12.7 µM]
COC(=O)c1ccc(CSc2nc3ccc(S(N)(=O)=O)cc3[nH]2)cc1 | n | u | n | n | n | n
